We go through six compounds from ChEMBL document CHEMBL2218924, “A broad activity screen in support of a chemogenomic map for kinase signalling research and drug discovery” (Biochem J, 2013).

The target in test [1] is Serine/threonine-protein kinase PLK3 (Homo sapiens) (UniProt Q9H4B4). As to conditions: at 1 µM; call rule not given here.
The target is the same in test [2]. The following applies: at 10 µM.
For test [3], the target named is T1, cAMP-dependent protein kinase catalytic subunit PRKX (Homo sapiens) (UniProt P51817).
T1 sequence (whole entry): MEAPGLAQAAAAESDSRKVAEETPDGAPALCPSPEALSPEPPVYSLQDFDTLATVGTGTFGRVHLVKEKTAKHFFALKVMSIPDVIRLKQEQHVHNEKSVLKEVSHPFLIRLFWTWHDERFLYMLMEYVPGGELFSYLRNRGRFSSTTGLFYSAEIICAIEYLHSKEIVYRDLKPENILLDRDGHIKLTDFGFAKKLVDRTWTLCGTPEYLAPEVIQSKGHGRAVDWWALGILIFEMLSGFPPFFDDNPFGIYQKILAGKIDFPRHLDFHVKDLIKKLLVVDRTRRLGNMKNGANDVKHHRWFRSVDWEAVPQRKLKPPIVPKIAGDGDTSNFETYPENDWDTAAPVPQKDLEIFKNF
As to conditions: at 1 µM.

In test [4] the target is T1, cAMP-dependent protein kinase catalytic subunit PRKX (Homo sapiens). As to conditions: at 10 µM.
In test [5] the target is Protein-tyrosine kinase 2-beta (Homo sapiens) (UniProt Q14289). The following applies: at 1 µM.
The target is the same in test [6]. As to conditions: at 10 µM.
The target of test [7] is Receptor-interacting serine/threonine-protein kinase 2 (Homo sapiens) (UniProt O43353). The following applies: at 1 µM.
Test [8] has the same target. As to conditions: at 10 µM.
Test [9] concerns the target Rho-associated protein kinase 1 (Homo sapiens) (UniProt Q13464). The following applies: at 1 µM.
For test [10] the target is unchanged. As to conditions: at 10 µM.
The target in test [11] is Rho-associated protein kinase 2 (Homo sapiens) (UniProt O75116). As to conditions: at 1 µM.
Chain of Rho-associated protein kinase 2 (Homo sapiens) (O75116 whole entry, looked up): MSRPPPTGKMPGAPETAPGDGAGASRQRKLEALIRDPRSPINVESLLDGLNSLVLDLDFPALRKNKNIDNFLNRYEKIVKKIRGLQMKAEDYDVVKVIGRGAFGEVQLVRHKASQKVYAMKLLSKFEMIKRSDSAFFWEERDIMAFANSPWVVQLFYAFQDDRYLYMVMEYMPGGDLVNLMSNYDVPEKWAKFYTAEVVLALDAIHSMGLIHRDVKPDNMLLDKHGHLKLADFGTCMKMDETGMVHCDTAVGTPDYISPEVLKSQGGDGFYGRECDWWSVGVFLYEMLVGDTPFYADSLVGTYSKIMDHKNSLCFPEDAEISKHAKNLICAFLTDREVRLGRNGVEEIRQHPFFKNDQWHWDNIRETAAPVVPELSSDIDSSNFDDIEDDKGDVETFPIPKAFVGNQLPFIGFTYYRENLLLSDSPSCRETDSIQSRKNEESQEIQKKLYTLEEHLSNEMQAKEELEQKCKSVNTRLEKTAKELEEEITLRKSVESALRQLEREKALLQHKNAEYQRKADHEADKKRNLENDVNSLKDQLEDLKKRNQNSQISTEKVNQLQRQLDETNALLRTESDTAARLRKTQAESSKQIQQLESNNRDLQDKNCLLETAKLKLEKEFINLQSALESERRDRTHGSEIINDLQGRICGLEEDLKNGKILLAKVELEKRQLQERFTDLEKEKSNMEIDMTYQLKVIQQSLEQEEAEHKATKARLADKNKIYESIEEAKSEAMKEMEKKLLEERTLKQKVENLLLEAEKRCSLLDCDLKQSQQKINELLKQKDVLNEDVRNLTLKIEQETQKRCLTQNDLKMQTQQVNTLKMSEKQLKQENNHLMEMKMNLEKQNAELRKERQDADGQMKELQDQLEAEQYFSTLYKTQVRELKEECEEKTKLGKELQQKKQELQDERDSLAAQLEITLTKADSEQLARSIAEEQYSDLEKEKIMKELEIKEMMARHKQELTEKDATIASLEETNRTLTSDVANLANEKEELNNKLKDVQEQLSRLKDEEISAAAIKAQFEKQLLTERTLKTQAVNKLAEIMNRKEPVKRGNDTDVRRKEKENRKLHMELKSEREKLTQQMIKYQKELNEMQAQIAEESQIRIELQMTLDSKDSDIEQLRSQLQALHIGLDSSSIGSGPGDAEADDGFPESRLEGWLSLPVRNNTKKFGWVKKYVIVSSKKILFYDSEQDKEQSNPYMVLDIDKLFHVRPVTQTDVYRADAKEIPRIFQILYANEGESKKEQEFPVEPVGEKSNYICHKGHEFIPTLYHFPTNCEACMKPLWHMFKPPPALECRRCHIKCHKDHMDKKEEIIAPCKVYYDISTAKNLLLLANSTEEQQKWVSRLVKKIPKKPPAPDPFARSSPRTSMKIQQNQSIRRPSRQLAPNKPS
The target is the same in test [12]. The following applies: at 10 µM.
In test [13] the target is Proto-oncogene tyrosine-protein kinase receptor Ret (Homo sapiens) (UniProt P07949). The following applies: at 1 µM.
Test [14] shares this target. The following applies: at 10 µM.
Test [15] has as its target Macrophage-stimulating protein receptor (Homo sapiens) (UniProt Q04912). As to conditions: at 1 µM.
The target is the same in test [16]. The following applies: at 10 µM.
The target of test [17] is Proto-oncogene tyrosine-protein kinase ROS (Homo sapiens) (UniProt P08922). The following applies: at 1 µM.
Chain of Proto-oncogene tyrosine-protein kinase ROS (Homo sapiens) (P08922 whole entry): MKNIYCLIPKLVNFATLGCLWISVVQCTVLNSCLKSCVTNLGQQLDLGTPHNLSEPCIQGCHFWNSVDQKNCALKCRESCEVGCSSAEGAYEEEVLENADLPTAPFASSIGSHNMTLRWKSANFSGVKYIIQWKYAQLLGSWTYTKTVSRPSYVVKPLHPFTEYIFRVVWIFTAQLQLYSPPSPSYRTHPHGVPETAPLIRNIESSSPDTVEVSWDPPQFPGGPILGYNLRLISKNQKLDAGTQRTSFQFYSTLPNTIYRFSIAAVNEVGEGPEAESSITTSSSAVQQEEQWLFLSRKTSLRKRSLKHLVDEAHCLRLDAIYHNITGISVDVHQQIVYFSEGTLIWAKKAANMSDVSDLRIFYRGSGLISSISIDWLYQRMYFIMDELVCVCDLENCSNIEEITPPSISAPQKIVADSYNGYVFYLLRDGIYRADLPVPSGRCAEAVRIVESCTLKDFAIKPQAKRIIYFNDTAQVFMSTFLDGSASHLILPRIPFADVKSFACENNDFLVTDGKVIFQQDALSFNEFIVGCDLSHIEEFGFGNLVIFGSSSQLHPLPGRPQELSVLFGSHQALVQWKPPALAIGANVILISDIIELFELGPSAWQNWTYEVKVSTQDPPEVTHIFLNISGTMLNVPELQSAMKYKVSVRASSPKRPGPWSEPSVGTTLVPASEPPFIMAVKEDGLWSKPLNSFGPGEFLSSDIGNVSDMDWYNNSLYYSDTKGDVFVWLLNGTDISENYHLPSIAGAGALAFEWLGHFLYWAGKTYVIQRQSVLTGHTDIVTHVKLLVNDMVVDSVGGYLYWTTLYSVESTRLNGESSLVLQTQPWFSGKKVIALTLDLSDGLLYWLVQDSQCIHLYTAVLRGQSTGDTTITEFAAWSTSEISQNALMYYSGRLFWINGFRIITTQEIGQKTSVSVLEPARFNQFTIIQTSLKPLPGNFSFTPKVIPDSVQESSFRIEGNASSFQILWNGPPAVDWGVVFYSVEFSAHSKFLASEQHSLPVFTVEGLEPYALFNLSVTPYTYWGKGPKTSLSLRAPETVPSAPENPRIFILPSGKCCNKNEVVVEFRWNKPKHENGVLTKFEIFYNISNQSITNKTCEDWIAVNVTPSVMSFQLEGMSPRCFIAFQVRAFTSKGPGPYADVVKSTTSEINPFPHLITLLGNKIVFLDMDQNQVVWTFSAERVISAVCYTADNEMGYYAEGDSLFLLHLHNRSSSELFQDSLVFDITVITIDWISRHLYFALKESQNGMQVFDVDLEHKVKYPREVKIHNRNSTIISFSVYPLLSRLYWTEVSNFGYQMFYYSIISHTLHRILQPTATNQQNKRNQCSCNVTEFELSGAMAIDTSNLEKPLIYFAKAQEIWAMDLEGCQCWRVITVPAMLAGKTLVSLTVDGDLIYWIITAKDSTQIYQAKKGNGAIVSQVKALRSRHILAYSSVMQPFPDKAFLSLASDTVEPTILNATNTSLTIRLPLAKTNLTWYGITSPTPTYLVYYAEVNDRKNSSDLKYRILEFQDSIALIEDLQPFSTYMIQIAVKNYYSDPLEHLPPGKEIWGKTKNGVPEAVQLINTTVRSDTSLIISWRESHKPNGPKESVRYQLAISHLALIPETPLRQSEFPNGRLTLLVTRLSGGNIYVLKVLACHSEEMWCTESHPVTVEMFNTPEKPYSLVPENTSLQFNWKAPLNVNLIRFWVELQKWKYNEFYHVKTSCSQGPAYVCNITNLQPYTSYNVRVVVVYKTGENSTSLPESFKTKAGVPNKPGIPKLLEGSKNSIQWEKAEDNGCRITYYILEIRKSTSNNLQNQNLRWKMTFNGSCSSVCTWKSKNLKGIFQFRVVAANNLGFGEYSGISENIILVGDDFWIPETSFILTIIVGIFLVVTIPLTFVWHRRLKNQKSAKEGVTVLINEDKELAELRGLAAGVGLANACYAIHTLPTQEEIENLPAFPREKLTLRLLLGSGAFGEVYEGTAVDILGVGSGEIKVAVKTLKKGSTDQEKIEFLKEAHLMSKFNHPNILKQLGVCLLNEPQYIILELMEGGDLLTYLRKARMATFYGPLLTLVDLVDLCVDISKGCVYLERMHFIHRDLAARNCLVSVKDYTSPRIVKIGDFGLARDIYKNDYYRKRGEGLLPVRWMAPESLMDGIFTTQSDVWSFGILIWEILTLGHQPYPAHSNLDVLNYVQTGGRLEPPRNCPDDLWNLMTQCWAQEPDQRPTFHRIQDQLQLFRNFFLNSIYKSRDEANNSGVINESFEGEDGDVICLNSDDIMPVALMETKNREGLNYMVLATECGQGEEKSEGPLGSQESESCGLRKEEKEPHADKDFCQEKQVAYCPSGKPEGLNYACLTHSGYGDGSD
Test [18] shares this target. The following applies: at 10 µM.
Test [19] deals with T2, Tyrosine-protein kinase receptor TYRO3 (Homo sapiens) (UniProt Q06418).
T2 sequence (whole entry): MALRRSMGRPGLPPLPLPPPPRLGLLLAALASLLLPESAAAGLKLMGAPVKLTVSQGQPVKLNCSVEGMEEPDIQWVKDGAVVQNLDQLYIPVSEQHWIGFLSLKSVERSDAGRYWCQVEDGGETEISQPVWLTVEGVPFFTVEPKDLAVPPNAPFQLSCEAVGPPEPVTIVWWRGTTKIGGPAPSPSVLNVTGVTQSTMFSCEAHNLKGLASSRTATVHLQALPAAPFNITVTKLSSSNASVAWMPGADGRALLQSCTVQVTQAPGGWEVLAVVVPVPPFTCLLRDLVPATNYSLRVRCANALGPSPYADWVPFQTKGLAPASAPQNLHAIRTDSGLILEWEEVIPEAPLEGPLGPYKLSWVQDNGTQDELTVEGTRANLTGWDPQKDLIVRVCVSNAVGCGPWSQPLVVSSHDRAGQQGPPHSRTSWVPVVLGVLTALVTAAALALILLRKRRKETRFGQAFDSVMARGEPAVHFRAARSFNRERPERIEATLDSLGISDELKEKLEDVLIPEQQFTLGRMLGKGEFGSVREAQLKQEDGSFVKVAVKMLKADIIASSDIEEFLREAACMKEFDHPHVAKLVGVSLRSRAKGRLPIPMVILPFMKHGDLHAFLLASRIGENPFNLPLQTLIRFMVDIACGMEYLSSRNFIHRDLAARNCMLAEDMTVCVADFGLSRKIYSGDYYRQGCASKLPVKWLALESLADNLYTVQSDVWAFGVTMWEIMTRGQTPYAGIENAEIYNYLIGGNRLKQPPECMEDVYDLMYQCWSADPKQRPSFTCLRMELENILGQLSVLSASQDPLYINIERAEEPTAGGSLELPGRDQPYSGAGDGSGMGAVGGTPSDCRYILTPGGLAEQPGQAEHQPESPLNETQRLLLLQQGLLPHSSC
As to conditions: at 1 µM.

Test [20] addresses T2, Tyrosine-protein kinase receptor TYRO3 (Homo sapiens). As to conditions: at 10 µM.

Chain of Macrophage-stimulating protein receptor (Homo sapiens) (Q04912 25-304 limits assumed): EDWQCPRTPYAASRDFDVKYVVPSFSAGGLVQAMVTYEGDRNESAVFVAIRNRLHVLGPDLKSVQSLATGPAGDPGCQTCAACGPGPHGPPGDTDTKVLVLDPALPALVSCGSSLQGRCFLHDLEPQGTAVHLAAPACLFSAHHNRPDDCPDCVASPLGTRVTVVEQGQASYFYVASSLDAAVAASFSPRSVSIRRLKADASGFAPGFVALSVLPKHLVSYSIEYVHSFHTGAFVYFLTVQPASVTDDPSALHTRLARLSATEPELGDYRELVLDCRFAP
Chain of Macrophage-stimulating protein receptor (Homo sapiens) (Q04912 310-1400 limits assumed): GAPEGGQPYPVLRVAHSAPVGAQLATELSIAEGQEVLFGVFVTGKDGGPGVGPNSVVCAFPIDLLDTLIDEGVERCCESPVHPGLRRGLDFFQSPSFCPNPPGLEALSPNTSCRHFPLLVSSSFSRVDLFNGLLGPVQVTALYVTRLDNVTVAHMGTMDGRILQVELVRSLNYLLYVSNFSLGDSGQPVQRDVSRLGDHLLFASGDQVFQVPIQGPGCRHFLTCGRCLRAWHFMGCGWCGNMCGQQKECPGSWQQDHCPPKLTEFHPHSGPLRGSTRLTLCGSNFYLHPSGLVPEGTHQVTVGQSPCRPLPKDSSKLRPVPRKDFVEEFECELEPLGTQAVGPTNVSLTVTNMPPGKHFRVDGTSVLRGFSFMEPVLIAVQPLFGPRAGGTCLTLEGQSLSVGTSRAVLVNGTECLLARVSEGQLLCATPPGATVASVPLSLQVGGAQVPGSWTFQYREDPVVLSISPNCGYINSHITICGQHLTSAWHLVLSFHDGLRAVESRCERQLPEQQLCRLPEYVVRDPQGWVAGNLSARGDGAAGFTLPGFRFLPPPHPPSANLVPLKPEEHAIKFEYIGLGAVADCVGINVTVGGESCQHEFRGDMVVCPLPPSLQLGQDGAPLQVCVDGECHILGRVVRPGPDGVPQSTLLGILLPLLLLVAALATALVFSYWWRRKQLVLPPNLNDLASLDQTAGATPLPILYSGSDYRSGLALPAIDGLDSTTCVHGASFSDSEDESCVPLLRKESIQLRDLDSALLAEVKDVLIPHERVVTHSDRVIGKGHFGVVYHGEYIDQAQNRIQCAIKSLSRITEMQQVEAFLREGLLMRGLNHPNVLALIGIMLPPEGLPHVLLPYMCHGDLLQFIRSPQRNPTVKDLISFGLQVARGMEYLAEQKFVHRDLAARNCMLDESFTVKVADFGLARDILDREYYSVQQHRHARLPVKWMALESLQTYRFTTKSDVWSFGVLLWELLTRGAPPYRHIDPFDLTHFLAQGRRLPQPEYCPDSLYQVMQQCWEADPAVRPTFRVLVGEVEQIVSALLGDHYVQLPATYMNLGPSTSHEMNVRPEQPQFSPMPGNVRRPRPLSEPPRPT

As for `NC(=O)c1ccc2[nH]c(-c3ccc(Oc4ccc(Cl)cc4)cc3)nc2c1`, the residual activity in [1] was 97% (inactive); in [2], 91%; in [3] it was 72%; in [4], 112%; in test [5], 100%; in test [6] it was 86%. For the same compound, the residual activity came to 82% in [7]; 66% in [8]; 123% in test [9]; 118% in test [10]; 83% in test [11]; 72% in test [12]. Further, the residual activity worked out at 105% in test [13]; 85% in test [14]; 74% in test [15]; 84% in test [16]; 92% in [17]; 84% in test [18]. The residual activity came to 106% in [19] and 97% in test [20].

Regarding `CO[C@H]1C[C@@H]2CC[C@@H](C)[C@@](O)(O2)C(=O)C(=O)N2CCCC[C@H]2C(=O)O[C@H]([C@H](C)C[C@@H]2CC[C@@H](O)[C@H](OC)C2)CC(=O)[C@H](C)/C=C(\C)[C@@H](O)[C@@H](OC)C(=O)[C@H](C)C[C@H](C)/C=C/C=C/C=C/1C`, the residual activity in test [1] was 93% (inactive); in test [2] it was 94%; in [3], 98%; in [4] it was 94%; in [5], 119%; in [6] it was 99%. The residual activity in test [7] amounted to 84%; in test [8] it was 84%; in test [9], 127%; in test [10] it was 140%; in test [11], 99%; in test [12], 92%. The residual activity amounted to 102% in test [13]; 107% in [14]; 99% in test [15]; 80% in test [16]; 90% in test [17]; 92% in test [18]. In addition, the residual activity in test [19] amounted to 94%; in test [20], 118%.

Take `CNc1cc2c(Nc3cccc(Br)c3)ncnc2cn1`: the residual activity was 90% (inactive) in test [1]; 91% in [2]; 95% in [3]; 75% in [4]; 116% in test [5]; 64% in test [6]. For the same compound, the residual activity in test [7] was 43%; in [8], 38%; in [9] it was 110%; in [10], 126%; in test [11], 100%; in [12], 85%. In addition, the residual activity in test [13] is 67%; in [14], 75%; in test [15] it was 88%; in test [16] it was 66%; in test [17], 96%; in test [18] it was 99%. Further, the residual activity was 77% in test [19] and 83% in [20].

As for `O=c1cc(-c2cccc3c2Sc2ccccc2S3)oc(N2CCOCC2)c1`, the residual activity in test [1] is 107% (inactive); in [2] it was 95%; in test [3], 95%; in test [4], 72%; in test [5], 91%; in test [6], 112%. Also, the residual activity in [7] came to 94%; in [8], 96%; in test [9] it was 102%; in test [10], 96%; in [11] it was 102%; in test [12], 101%. Besides, the residual activity was 102% in [13]; 83% in [14]; 90% in test [15]; 104% in test [16]; 109% in test [17]; 96% in test [18]. Moreover, the figures for the residual activity in test [19] and in test [20] were 93% and 103%, respectively.

As for `O=C1Nc2cc(Br)ccc2/C1=C1/Nc2ccccc2/C1=N\O`, the residual activity in [1] was 100% (inactive); in [2], 91%; in [3], 73%; in test [4], 36%; in test [5] it was 10%; in [6] it was 3%. Besides, the residual activity turned out to be 78% in test [7]; 85% in [8]; 113% in [9]; 102% in test [10]; 90% in test [11]; 93% in test [12]. For the same compound, the residual activity in test [13] came to 1%; in test [14] it was 0%; in test [15], 79%; in test [16], 89%; in test [17] it was 90%; in test [18], 87%. The residual activity in test [19] stood at 81%; in test [20], 78%.

As for `O=C(Nc1cccc(Nc2cc(Nc3cccc(C(F)(F)F)c3)ncn2)c1)C1CC1`, the residual activity in test [1] is 97% (inactive); in test [2], 90%; in [3] it was 102%; in test [4], 100%; in [5], 104%; in test [6], 63%. Further, the residual activity in [7] was 53%; in [8] it was 41%; in [9], 101%; in test [10] it was 99%; in test [11], 94%; in test [12] it was 80%. For the same compound, the residual activity is 89% in test [13]; 95% in test [14]; 96% in test [15]; 53% in test [16]; 92% in test [17]; 88% in test [18]. Also, the residual activity in test [19] was found to be 88%; in test [20] it was 30%.
